Compound activity as filed in PubChem BioAssay.
Pf Dd2 growth – blocks in vitro growth of P. falciparum Dd2. P. falciparum Dd2 growth, SYBR Green, 72 h. Potency, µM (doses to about 28.9 µM), for inactives: top-dose activity, negative = inhibition, most hits filed as inhibitors. actives 4.3% (n = 120,000). AID 1347417; active = well fitted inhibition curve with a large enough effect;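 also: plate controls were DMSO vehicle for no effect and reference drug for full effect; nearly all actives have a fitted effect of over 65% in size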
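Infected erythrocytes (Dd2, 0.3% parasitemia, 2.5% hematocrit final) are added to compound in RPMI-1640/Albumax II medium, grown 72 h at 37C in low oxygen, then lysed with saponin/Triton-X containing SYBR Green and read by fluorescence.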
The depositor's hits bear a star; [ ] = remark or other dose. Many of the other results were omitted from the sample, so hits are more common in it than they were. Potency is read from the fitted curve at half-maximal effect.

Results for CCCc1noc(-c2cn(C3CCN(C(=O)c4ccc(OC)cc4)CC3)nn2)n1 ?
Pf Dd2 growth: 155%

Results for CCc1nc2c(c(-c3ccc(OC)cc3)n1)CCN(CC1CC1)CC2 ?
Pf Dd2 growth: -15%

Results for Cc1ccc(-c2nc(C(=O)NCc3ccccc3C)no2)cc1 ?
Pf Dd2 growth: 67%

How did Cc1nc(NC(=O)C2CC(=O)N(c3n[nH]c4cc(Br)ccc34)C2)sc1C (stereo not drawn) do in these assays?
Pf Dd2 growth: -24%

What do the screens show for `O=C(CCc1nc2ccccc2[nH]1)N1CCCOC(Cn2cccn2)C1` (stereo not drawn)?
Pf Dd2 growth: -7%

What do the screens show for `Cc1ccc(N2C(=O)CSC23C(=O)N(Cc2ccccc2F)c2ccccc23)cc1F` (stereo not drawn)?
Pf Dd2 growth: inactive

How did COC1CCC12CCN(C(=O)C1CCCCC1)CC2 (stereo not drawn) do in these assays?
Pf Dd2 growth: 1%

How did Oc1ccccc1CN1CCNc2cnc(OCc3cccnc3)cc2C1 do in these assays?
Pf Dd2 growth: inactive

How did Cc1cnc(C(=O)N[C@@H]2CCC[C@@H]2C(=O)N2CCN(c3ncccn3)CC2)cn1 do in these assays?
Pf Dd2 growth: -3%

What do the screens show for `Cc1cc(Cl)ccc1S(=O)(=O)N1CC(c2nc(Cc3ccccc3)no2)C1`?
Pf Dd2 growth: -19%

What do the screens show for `COc1ccc(C2c3[nH]c4ccccc4c3CCN2C(=O)CCC2CCCC2)cc1` (stereo not drawn)?
Pf Dd2 growth: 0%

Results for Cc1ccc(CSC2=Nc3ccccc3C3=NC(CC(=O)NCc4cccs4)C(=O)N23)cc1 (stereo not drawn) ?
Pf Dd2 growth: 3.2µM*

What do the screens show for `CCn1cnnc1CC1CCCN(C(=O)CCc2ccccc2)C1` (stereo not drawn)?
Pf Dd2 growth: 8%

How did COCCN1C(=O)CS(=O)C12CCN(C(=O)NCCc1ccccc1)CC2 (stereo not drawn) do in these assays?
Pf Dd2 growth: -2%

How did O=C1OCCCN1C1CCN([S+](=O)([O-])c2cccc(C(F)(F)F)c2)CC1 do in these assays?
Pf Dd2 growth: 13%

What do the screens show for `COc1ncccc1-c1cc(C(=O)N2CCC(OC)CC2)c2c(c1)ncn2C`?
Pf Dd2 growth: 3%[44.1 µM]

How did COCCN1C(=O)CC[C@]2(C(=O)N3CCC(N4CCCCC4)CC3)CCCC[C@@H]12 do in these assays?
Pf Dd2 growth: -7%

What do the screens show for `COc1ccc(NC(=O)c2c(C)oc3ccc(O)c(CN4CCN(Cc5ccccc5)CC4)c23)cc1`?
Pf Dd2 growth: 1.3µM*

Results for COc1ccc(-c2noc(-c3ccc(N4CCN(c5ccccc5)CC4)c([N+](=O)[O-])c3)n2)cc1 ?
Pf Dd2 growth: 30%

How did CC(C)(C)c1ccc(OCc2nc3ccccc3n2CCOc2ccccc2)cc1 do in these assays?
Pf Dd2 growth: -21%

How did COc1ccc(-c2onc(C)c2C(=O)N(C)Cc2cc(OC)c(OC)c(OC)c2)cc1 do in these assays?
Pf Dd2 growth: 10µM*

What do the screens show for `Cn1ccnc1CN1CCOC(CCNC(=O)NC2CCCC2)C1` (stereo not drawn)?
Pf Dd2 growth: 3%

How did COCc1ccc(CN[C@H]2C[C@@H](Cc3cc(CN4CCCCC4)on3)C2(C)C)o1 do in these assays?
Pf Dd2 growth: 11µM*

How did CNS(=O)(=O)CCNc1nc(-c2ccccn2)nc2c1c(C)nn2C do in these assays?
Pf Dd2 growth: -6%

How did Cn1nc(C2CCN(C(=O)c3ccc(CO)o3)CC2)n(-c2ccccc2)c1=O do in these assays?
Pf Dd2 growth: -5%

How did COCC(=O)N1CCCCCCNC(=O)[C@@H]2CCCC[C@@H]21 do in these assays?
Pf Dd2 growth: 25%

How did Cc1ccc(-n2ncc(C(=O)NCCc3ccccc3)c2C2CCN(C(=O)OC(C)(C)C)CC2)c(C)c1 do in these assays?
Pf Dd2 growth: 10µM*

What do the screens show for `O=C(NCc1ccco1)C1CCc2nc(N3CCN(C(=O)C4CCC4)CC3)sc2C1` (stereo not drawn)?
Pf Dd2 growth: inactive

How did Cn1cnc(C(=O)N2CCCCCCn3c(nnc3-c3ccc(F)cc3)CC2)c1 do in these assays?
Pf Dd2 growth: -9%

Results for COc1cccc(NC(=O)[C@@H]2C[C@@H](c3ccc(F)cc3)N([S+](=O)([O-])c3cccnc3)C2)c1 ?
Pf Dd2 growth: inactive

Results for Cc1ccccc1CNC(=O)C1(c2ccc(NS(C)(=O)=O)cc2)CCCCC1 ?
Pf Dd2 growth: inactive

Results for O=C(c1cccc(Cn2cccn2)c1)N1CCn2nc(C(=O)N3CCCC3)cc2C1 ?
Pf Dd2 growth: -30%

What do the screens show for `CCc1ccc(OCCCSc2nc(-c3ccc(C(C)(C)C)cc3)nc3cc(=O)[nH]n23)cc1`?
Pf Dd2 growth: 11µM*

What do the screens show for `O=C(NCCc1nc(-c2cccnc2)n[nH]1)C1CNCCO1` (stereo not drawn)?
Pf Dd2 growth: 5%

Results for O=C(c1ccoc1)N1CCCC(CN2CCOCC2)CC1 (stereo not drawn) ?
Pf Dd2 growth: -13%

How did O=C(Cc1ccccc1)N1CCC(N2CC3CC(C2)[C@H]2CCCC(=O)N2C3)CC1 (stereo partly drawn) do in these assays?
Pf Dd2 growth: -7%

What do the screens show for `COc1ccc(NC(=O)C2COC3(CCN(C(=O)c4ccco4)CC3)N2C(=O)c2ccccc2)cc1` (stereo not drawn)?
Pf Dd2 growth: inactive

Results for CC1=C[C@@H](CN2CCN(C)CC2)[C@H](C(C)C)C[C@H]1Cc1nnc(C)o1 ?
Pf Dd2 growth: inactive

Results for CCn1cc(C(=O)NCCc2ccccc2)c(=O)c2cc(S(=O)(=O)N3CCOCC3)ccc21 ?
Pf Dd2 growth: -7%

How did Cc1cnn(Cc2c(C(=O)N3C[C@@H](C(N)=O)[C@H](c4n[nH]c(C)n4)C3)noc2C)c1 do in these assays?
Pf Dd2 growth: -10%

How did CCOC(=O)c1c(C)oc2nc(C)nc(NCCCN3CCN(c4ccc(F)cc4)CC3)c12 do in these assays?
Pf Dd2 growth: 11µM*

What do the screens show for `CCc1ccc(NC(=O)Cn2nnc(C(=O)NCc3ccc(C)cc3)c2N)cc1`?
Pf Dd2 growth: 11%

What do the screens show for `CNC(=O)[C@@H]1C[C@@H](O)CN1C1CCN(C(=O)c2cccc(C)c2)CC1`?
Pf Dd2 growth: inactive

How did O=C1NC(C(=O)Nc2ccc(F)c(F)c2)Cn2cccc21 (stereo not drawn) do in these assays?
Pf Dd2 growth: -18%

Results for CCN1C(=O)C2(CCN(S(=O)(=O)c3cccc(C)c3)CC2)c2ccccc21 ?
Pf Dd2 growth: inactive

What do the screens show for `Cc1ccc(C(=O)N2C(C(=O)NCC(C)C)COC23CCN(C(=O)c2cccc(Cl)c2)CC3)cc1` (stereo not drawn)?
Pf Dd2 growth: 10µM*

How did CCOc1ccc(Nc2c(S(=O)(=O)c3ccc(C)cc3)cnc3ccc(OC)cc23)cc1 do in these assays?
Pf Dd2 growth: inactive

What do the screens show for `Cc1cc(-n2nnnc2N2CCN(C(=O)Nc3ccc(C)c(F)c3)CC2)ccc1F`?
Pf Dd2 growth: 5µM*

Results for CCCCN(C)CCCNC(=O)c1cc(-c2ccc(Br)s2)nc2ccccc12 ?
Pf Dd2 growth: 11µM*

How did Cc1ccc(Cl)cc1N1CCN(C(=O)Cn2cnc3onc(-c4ccc(F)cc4)c3c2=O)CC1 do in these assays?
Pf Dd2 growth: 13%[5.79 µM]

What do the screens show for `COCCN1CCC(N2CCN(C(=O)Cc3ccc(Cl)cc3)CC2)C1=O` (stereo not drawn)?
Pf Dd2 growth: -8%
